± gives the standard deviation of the averaged measurements.

The assay concerns lanierone-responsive B-neuron OSN class (ItypOR36). Briefly: net action potential response of lanierone B-neuron (blank-subtracted) (spikes/s (Hz)); higher = stronger excitation. Particulars: 10 µg on filter paper, neuron: B neuron (small spike amplitude). The protocol:
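Single sensillum recordings from antennal olfactory sensilla of live adult Ips typographus. Each compound was 10 µg in paraffin oil, delivered as a 0.5 s puff. Net response = spikes in the first 0.5 s of response minus the 0.5 s pre-stimulus count, doubled to give Hz, with blank response subtracted. Values are for the small-spike lanierone-responsive B-neuron (putatively expressing ItypOR36), recorded in sensilla co-housing the A-neuron class; N = 1-4, averaged.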

Where [1] appears, read: co-localized A-neuron class: (4S)-cis-verbenol.
Setting [2] is: co-localized A-neuron class: (5S,7S)-trans-conophthorin.
[3] abbreviates: co-localized A-neuron class: (+)-isopinocamphone.
[4] abbreviates: co-localized A-neuron class: (+)-trans-4-thujanol.
Setting [5] is: co-localized A-neuron class: ipsdienol.
Setting [6] is: co-localized A-neuron class: myrcene.
The mark [7] stands for this setting: co-localized A-neuron class: p-cymene.

On to `CC(=O)OCCC(C)C` [3-Methylbutyl acetate], for which the “net action potential response” value under setting [1] is -8 ± 5.3; the “net action potential response” value under setting [2] was 1.33 ± 2.3; the “net action potential response” value under setting [3] is 3.33 ± 3.1; the “net action potential response” value under setting [4] came out at 0 ± 5.3; the “net action potential response” value under setting [5] came out at 2; the “net action potential response” value under setting [6] is -6. Also, under setting [7], the “net action potential response” value is -2 ± 3.5.
For `C=CCc1ccc(OC)c(OC)c1` [Eugenol methyl ether], the “net action potential response” value was 0 ± 8.7 under setting [1]; -3 ± 5 under setting [2]; 4.67 ± 9 under setting [3]; -2 ± 1.6 under setting [4]; -1.33 ± 5 under setting [5]; 0 under setting [6]. For the same compound, the “net action potential response” value under setting [7] was -3.33 ± 9.4.
Regarding `C=CC(=C)C[C@@H](O)CC(C)C` (racemic) [(±)-Ipsenol], the “net action potential response” value was -1.33 ± 5 under setting [1]; 0 ± 5.3 under setting [2]; 0 ± 3.5 under setting [3]; 0.5 ± 1.9 under setting [4]; -5.33 ± 2.3 under setting [5]; -4 under setting [6]. Further, under setting [7], the “net action potential response” value was -8 ± 5.7.
Take `C[C@@H]1C(=O)C[C@H]2C[C@@H]1C2(C)C` [(+)-Isopinocamphone]: the “net action potential response” value reads like this: under setting [1], -0.667 ± 17; under setting [2], 1.33 ± 5; under setting [3], -5.33 ± 3.1; under setting [4], 1 ± 2.6; under setting [5], -2 ± 2; under setting [6], -2. Also, under setting [7], the “net action potential response” value was -0.667 ± 3.1.
As to `OCCc1ccccc1` [2-Phenylethanol], the “net action potential response” value is -4 ± 2 under setting [1]; -3 ± 3.8 under setting [2]; 2 ± 3.5 under setting [3]; 1 ± 3.5 under setting [4]; -3.33 ± 11 under setting [5]; 2 under setting [6]. The “net action potential response” value under setting [7] came out at 6 ± 10.
As to `C=C(C)C1CC=C(C)C(=O)C1` (racemic) [(±)-Carvone], the “net action potential response” value runs as follows: under setting [1], -1.33 ± 5; under setting [2], 1.5 ± 2.5; under setting [3], 2.67 ± 2.3; under setting [4], 1 ± 2.6; under setting [5], -4.67 ± 2.3; under setting [6], 6. For the same compound, the “net action potential response” value under setting [7] was 0 ± 5.3.

These data come from the supplement of paper PMC11577813, “Eurasian spruce bark beetle detects lanierone using a highly expressed specialist odorant receptor, present in several functional sensillum types” (BMC Biology, 2024).
